A selection: hits, their analogues and other compounds. The true share with any hit is near 9.4%.
ELG1 genotoxic – induces genotoxicity in HEK293T cells with luciferase-tagged ELG1; HEK293T ELG1-luciferase reporter, luminescence, 16 h; Potency, µM (highest dose often 46 µM), without a hit: at the highest dose activity change, positive = activation, hits mostly activators; 1.3% of 330,000 active; also: % of control where 0% means no effect; nearly all actives have a fitted effect of over 60% in size
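Screening used a luciferase reporter fused to human ELG1 in HEK293T cells. Luminescence was read on a CCD plate imager after 16 hr exposure and 30 min ONE-Glo incubation.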
SMN2 splice enh – enhancers of SMN2 splice variant expression; Potency, µM (top dose mostly 46.1 µM), without a hit: at the top dose activity change, positive = activation, usual class: activators; AID 1458; HEK293 SMN2-luciferase splicing reporter, luminescence, 30-36 h; 2.8% of 210,000 active; also: % of control where 0% means no effect; nearly all actives have a fitted effect of over 55% in size
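qHTS luciferase splicing reporter: luminescence rises when SMN2 exon 7 is included in transfected HEK293 cells. Compound exposure lasted 30-36 h at 37C, with 4.5 mM final sodium butyrate as control, followed by a ONE-Glo read.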
ELG1 repair inh – inhibitors of ELG1-dependent DNA repair in HEK293T cells; HEK293T ELG1-luciferase reporter, luminescence, 16 h; DNA damage induced by 5-fluorouridine; Potency, µM (series often up to 46.1 µM), for inactives: top-dose activity change, negative = inhibition, hits mostly inhibitors; 2.3% of 330,000 active; also: % is scaled to controls: 0 for no effect and ±100 for the full control effect; nearly all actives have a fitted effect of over 55% in size
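Reporter activity after DNA damage by 5-fluorouridine is monitored. Compound-treated cells incubate 16 hr at 37 °C, then ONE-Glo is added for 30 min before luminescence reading.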
Rab9 prom act – activators of Rab9 promoter; 2.8% of 320,000 active; Huh7 Rab9 promoter-luciferase reporter, luminescence, 24 h; Potency, µM (titrated, usually from 9.22 µM), without a hit: at the top dose activation, negative = inhibition, usual class: activators; AID 485297; also: % of control where 0% means no effect; nearly all actives have a fitted effect of over 60% in size
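Cell-based reporter: Huh7 stable for Rab9 promoter-driven luciferase, plated in reduced-serum medium with 10% FBS at 1500 cells/well, compound-treated 24 h at 37 °C, luminescence read after 10 min reagent.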
FLuc counter – counter-screen for miR-21 project: firefly luciferase inhibitors or activators; 6.9% of 360,000 active; Potency, µM (doses to about 57.5 µM), for inactives: at the highest dose activity change, negative = inhibition, most hits filed as inhibitors; purified FLuc, Km substrates, luminescence inhibition; P08659;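 also: plate controls were vehicle for no effect and reference inhibitor for full effect; nearly all actives have a fitted effect of over 55% in size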
Target sequence (P08659 whole entry, looked up): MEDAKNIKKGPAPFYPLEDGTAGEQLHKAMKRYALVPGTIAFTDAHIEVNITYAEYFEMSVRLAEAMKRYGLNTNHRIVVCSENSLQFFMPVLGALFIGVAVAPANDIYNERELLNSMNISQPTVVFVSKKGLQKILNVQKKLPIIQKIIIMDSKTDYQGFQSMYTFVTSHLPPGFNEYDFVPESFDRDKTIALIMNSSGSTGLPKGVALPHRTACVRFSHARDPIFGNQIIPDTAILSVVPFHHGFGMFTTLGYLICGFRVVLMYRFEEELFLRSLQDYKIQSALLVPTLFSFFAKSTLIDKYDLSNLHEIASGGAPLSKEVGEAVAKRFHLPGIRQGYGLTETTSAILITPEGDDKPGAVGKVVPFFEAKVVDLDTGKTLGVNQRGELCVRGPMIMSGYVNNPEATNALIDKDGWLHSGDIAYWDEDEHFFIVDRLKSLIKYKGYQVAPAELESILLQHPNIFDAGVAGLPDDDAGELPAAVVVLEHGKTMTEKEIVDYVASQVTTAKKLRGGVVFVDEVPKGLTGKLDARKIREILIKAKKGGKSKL
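Biochemical qHTS of compounds, final roughly 60 µM downward over six points, against 10 nM purified firefly luciferase using Km concentrations of substrates (10 uM D-luciferin, 10 uM ATP) in Tris acetate pH 7.5 buffer; luminescence output.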
NPC1 promoter act – activates the NPC1 promoter; Huh7 NPC1 promoter luciferase reporter, 24 h; Potency, µM (doses to about 9.22 µM), inactives show at the top dose activation, usual class: activators; 2.4% of 320,000 active; AID 485313; also: % of control where 0% means no effect; nearly all actives have a fitted effect of over 60% in size
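Stable NPC1-promoter luciferase Huh7 line; cpd (DMSO) 24 h, 37 °C, 5% CO2; Amplite luciferase reagent 10 min RT; luminescence readout. qHTS format.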
Active calls of the source: *; [ ] = another dose, or the depositor's remark. Calls follow the shape of the dose curve; as a rule, active = well fitted curve in the direction sought with a large enough effect; inconclusive = small, poorly fitted or top-dose-only effect, or another doubt; inactive = no such curve, though single readings can be large; an effect the other way counts as inactive or inconclusive. Potency is read from the fitted curve at half-maximal effect.

Screening COc1ccc(-c2noc(N3CCC(C(=O)Nc4ccc(C)c(F)c4)CC3)n2)cc1OC returned SMN2 splice enh -6% and FLuc counter 7%.
COCOc1ccc(OC)cc1C(=O)/C=C/c1ccc(OC)c(Br)c1 was read as SMN2 splice enh -4%.
For O=C(Nc1ccc2c(c1)N(C1CCCC1)C(=O)c1ccccc1S2)c1ccc(F)cc1 the results were FLuc counter -8%.
For COc1ccc(CCN(C)C(=O)CCc2nnc(-c3ccccc3)o2)cc1OC the results were ELG1 genotoxic inconclusive, ELG1 repair inh inconclusive, Rab9 prom act 3.2µM*, FLuc counter 19µM* and NPC1 promoter act 4.5µM*.
C#CCn1c(S(=O)(=O)Cc2ccccc2Cl)nc(-c2ccccc2)c1-c1ccccc1 was read as ELG1 genotoxic -5%, SMN2 splice enh 5.6µM*, ELG1 repair inh 1%, Rab9 prom act -5%, FLuc counter 6% and NPC1 promoter act -3%.
`COc1cc(OC)cc(-n2c(=O)c3ccccc3n(Cc3ccccc3C#N)c2=O)c1` gave SMN2 splice enh -3% and FLuc counter -1%.
For Cc1cc(C)n(C(=O)CNC(=O)c2ccc(C(C)(C)C)cc2)n1 the results were ELG1 genotoxic 10%, ELG1 repair inh inconclusive, Rab9 prom act 1%, FLuc counter 7.6µM* and NPC1 promoter act -2%.
Screening CC(C)(CO)CNC(=O)CCc1nnc(-c2ccc(-c3ccccc3)cc2)o1 returned ELG1 genotoxic 11%, ELG1 repair inh inconclusive, Rab9 prom act 12%, FLuc counter 24µM* and NPC1 promoter act 22%.
For COc1ccc(OC)c(-c2cc(C(=O)N3CCOCC3)no2)c1 the results were ELG1 genotoxic 0%, ELG1 repair inh inconclusive, Rab9 prom act -4%, FLuc counter -4% and NPC1 promoter act 0%.
For COc1cc2c(cc1OC)C(c1ccc(Cl)cc1)N(c1ccc(C)c(F)c1)C(=O)C2 (centres undefined) the results were SMN2 splice enh -31% and FLuc counter -1%.
For COc1cccc(N(C(=O)CCl)C(C(=O)NCCc2ccccc2)c2cccs2)c1 (centres undefined) the results were ELG1 genotoxic -17%, SMN2 splice enh -15%[1.84 µM], ELG1 repair inh 16µM*, Rab9 prom act -44%, FLuc counter -16% and NPC1 promoter act -40%.
For CCCN1C(=O)c2cc(C(=O)O)ccc2C1O (centres undefined) the results were ELG1 genotoxic 0%, SMN2 splice enh 8%, ELG1 repair inh 2%, Rab9 prom act -5%, FLuc counter 0% and NPC1 promoter act 2%.
`COc1ccc(N=Nc2nc3cc(Br)c(Br)cc3n2C)c(OC)c1` gave ELG1 genotoxic -19%, SMN2 splice enh 17%, ELG1 repair inh -2%, Rab9 prom act 0%, FLuc counter 5.4µM* and NPC1 promoter act 0%.
For COc1cc(NC(=O)C2CC(c3cccc(OC)c3OC)=NO2)cc(OC)c1OC (centres undefined) the results were ELG1 genotoxic -10%, SMN2 splice enh -29%, ELG1 repair inh 12µM*, Rab9 prom act -13%, FLuc counter 0% and NPC1 promoter act -14%.
CC(=O)c1ccc(N2CCN(c3ncnc4c3nc3n4CCCC3)CC2)cc1 was read as FLuc counter -3%.
Screening CCOC(=O)C(/C(N)=N/C(=O)Nc1ccccc1)=C(\C)O returned ELG1 genotoxic 4%, SMN2 splice enh -4%, ELG1 repair inh -27%, Rab9 prom act 1%, FLuc counter 6µM* and NPC1 promoter act 6%.
For O=C(CCCOc1ccccc1)Nc1nc2ccccc2[nH]1 the results were ELG1 genotoxic inconclusive, ELG1 repair inh inconclusive, Rab9 prom act inconclusive, FLuc counter 11µM* and NPC1 promoter act inconclusive.
Screening O=c1cc(-c2ccc(Cl)cc2)[nH]c2ccccc12 returned ELG1 genotoxic 0%, ELG1 repair inh 8%, Rab9 prom act 2%, FLuc counter -16% and NPC1 promoter act 9%.
Screening CCc1nnc(SCC(=O)N2CCCc3ccccc32)nc1CC returned ELG1 genotoxic -1%, SMN2 splice enh -23%, ELG1 repair inh -1%, Rab9 prom act -7%, FLuc counter 2% and NPC1 promoter act -2%.
`CCn1c(C)nc2cc(NC(=O)Nc3cccc(C(C)=O)c3)ccc21` gave ELG1 genotoxic -9%, ELG1 repair inh inconclusive, Rab9 prom act inconclusive, FLuc counter 1.5µM* and NPC1 promoter act 2.8µM*.
Screening COc1ccc(C2Nc3ccccc3C(=O)N2c2ccc(C)cc2)cc1Cn1nnc2ccccc21 (centres undefined) returned ELG1 genotoxic inconclusive, ELG1 repair inh inconclusive, Rab9 prom act inconclusive, FLuc counter -10% and NPC1 promoter act inconclusive.
Screening COc1ccccc1CNc1ccc(-c2nc(C)no2)cc1[N+](=O)[O-] returned FLuc counter 13µM*.
COc1ccc(C(=O)O/N=C(\N)c2ccc(OC)c(OC)c2)c(OC)c1 was read as ELG1 genotoxic inconclusive, ELG1 repair inh inconclusive, Rab9 prom act 24%, FLuc counter inconclusive and NPC1 promoter act 24%.
Cc1ccc(/C=N/Nc2ccc(C(=O)O)cc2)o1 was read as ELG1 genotoxic inconclusive, SMN2 splice enh 10µM*, ELG1 repair inh inconclusive, Rab9 prom act 0.4µM*, FLuc counter 6.7µM* and NPC1 promoter act 0.71µM*.
COc1ccc(-c2nc(C#N)c(N3CCC(C)CC3)o2)cc1 was read as ELG1 genotoxic -5%, ELG1 repair inh -8%, Rab9 prom act -9%, FLuc counter inconclusive and NPC1 promoter act -4%.
For CCOc1ccc(N(C(=O)c2ccc(Cl)cc2)S(=O)(=O)c2ccc3c(c2)n(C)c(=O)n3C)cc1 the results were SMN2 splice enh -2% and FLuc counter -5%.
For COc1ccc2c(CC(=O)Nc3ccc(OC)c(S(=O)(=O)N4CCOCC4)c3)coc2c1 the results were ELG1 genotoxic 14%, SMN2 splice enh 3%, ELG1 repair inh -11%, Rab9 prom act -1%, FLuc counter 17µM* and NPC1 promoter act 2%.
Screening CCCN(C(=O)c1noc2c1COc1ccc(C)cc1-2)c1ccc(Cl)c(Cl)c1 returned FLuc counter 1%.
